Results on 59 compounds are retold here after article PMC4336329 (PLoS ONE, 2015).

The whole screen tested about 310,000 compounds, of which about 14,000 (4.5%) showed an effect of 50% or more. The effect is printed as a negative number. What follows is part of a selection rich in strong results, with near analogues and random picks from the rest.
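Further: peak tail current of the secondary pulse compared with the same well before compound.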

In the assay the target is human ether-à-go-go-related gene (hERG) potassium channel (human, UniProt Q12809). Kind of assay: primary screen, population patch clamp on CHO cells stably expressing hERG; higher = less effect of the substance.
Chain of human ether-à-go-go-related gene (hERG) potassium channel (Q12809 whole entry, looked up): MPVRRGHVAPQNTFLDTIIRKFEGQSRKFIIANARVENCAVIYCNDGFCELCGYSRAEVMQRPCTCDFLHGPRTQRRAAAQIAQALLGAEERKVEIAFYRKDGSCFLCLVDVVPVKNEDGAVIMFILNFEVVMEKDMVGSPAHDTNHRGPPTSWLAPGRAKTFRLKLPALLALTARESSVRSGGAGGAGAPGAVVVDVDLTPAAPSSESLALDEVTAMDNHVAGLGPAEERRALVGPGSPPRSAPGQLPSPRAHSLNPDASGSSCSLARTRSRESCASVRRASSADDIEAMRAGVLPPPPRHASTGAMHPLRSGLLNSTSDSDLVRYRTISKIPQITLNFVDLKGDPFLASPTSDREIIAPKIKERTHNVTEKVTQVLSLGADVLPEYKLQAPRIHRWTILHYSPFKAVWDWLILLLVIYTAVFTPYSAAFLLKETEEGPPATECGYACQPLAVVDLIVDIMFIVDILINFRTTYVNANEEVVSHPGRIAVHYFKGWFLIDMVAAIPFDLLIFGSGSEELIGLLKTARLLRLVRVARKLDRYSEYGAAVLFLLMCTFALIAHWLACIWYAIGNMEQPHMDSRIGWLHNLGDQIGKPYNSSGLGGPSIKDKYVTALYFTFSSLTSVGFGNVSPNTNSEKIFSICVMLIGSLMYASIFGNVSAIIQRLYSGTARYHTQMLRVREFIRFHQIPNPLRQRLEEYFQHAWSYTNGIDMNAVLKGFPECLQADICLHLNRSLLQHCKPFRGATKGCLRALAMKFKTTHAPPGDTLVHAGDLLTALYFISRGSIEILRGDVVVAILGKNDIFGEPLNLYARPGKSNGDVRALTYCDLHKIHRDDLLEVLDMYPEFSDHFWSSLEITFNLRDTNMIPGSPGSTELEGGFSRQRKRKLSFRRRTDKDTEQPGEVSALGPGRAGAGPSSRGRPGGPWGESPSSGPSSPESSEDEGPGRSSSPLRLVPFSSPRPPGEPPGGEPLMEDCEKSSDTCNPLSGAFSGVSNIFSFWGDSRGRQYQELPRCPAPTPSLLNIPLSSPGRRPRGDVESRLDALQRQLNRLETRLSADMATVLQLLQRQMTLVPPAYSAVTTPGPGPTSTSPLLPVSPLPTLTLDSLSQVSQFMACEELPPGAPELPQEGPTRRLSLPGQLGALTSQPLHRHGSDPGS
In the case of `C/C(=N/NC(=O)CNC(=O)c1ccco1)c1ccco1`, the “hERG current change (%, negative = inhibition) at 10uM” value was determined as 2.11%.

For the compound `O=C(CC1N=C2c3ccccc3N=C(SCc3ccc(Cl)cc3)N2C1=O)NCc1ccco1` (centres unmarked), the “hERG current change (%, negative = inhibition) at 10uM” value is on record as -75.3%.

With `O=C(CSc1nnc(-c2cccnc2)o1)Nc1cccc(F)c1`, the “hERG current change (%, negative = inhibition) at 10uM” value is given as -1.97%.

As for `O.O=C(NCc1nc2ccccc2[nH]1)c1ccc(Cl)c(S(=O)(=O)N2CCCC2)c1`, the “hERG current change (%, negative = inhibition) at 10uM” value was -14.3%.

Regarding `CS(=O)(=O)Nc1cccc(C2=NN(S(C)(=O)=O)C(c3ccc4c(c3)OCO4)C2)c1` (centres unmarked), the “hERG current change (%, negative = inhibition) at 10uM” value is on record as -62.3%.

With `Cc1cc(N2CCN(C)CC2)nc2ccc(NC(=S)NCCC(C)C)cc12`, the “hERG current change (%, negative = inhibition) at 10uM” value was -51.2%.

Regarding `Cn1cnnc1SCC(=O)c1ccc(O)c(O)c1`, the “hERG current change (%, negative = inhibition) at 10uM” value was 18.7%.

Regarding `CSc1ncc(CN2CCN(C3CCCC3)C(CCO)C2)cn1` (centres unmarked), the “hERG current change (%, negative = inhibition) at 10uM” value is listed as -0.478%.

Take `O=C(CN(Cc1ccccc1)C(=O)c1csnn1)NCCc1ccccc1`: the “hERG current change (%, negative = inhibition) at 10uM” value is listed as -18.9%.

As to `CCOC(=O)CSc1ncc(-c2ccccc2)nn1`, the “hERG current change (%, negative = inhibition) at 10uM” value is given as -6.58%.

As to `Cc1nnc(NNS(=O)(=O)c2ccc(Cl)cc2)[nH]c1=O`, the “hERG current change (%, negative = inhibition) at 10uM” value was -17.3%.

Take `N#Cc1ccc(OCC(=O)N2CCN(S(=O)(=O)c3cccs3)CC2)cc1`: the “hERG current change (%, negative = inhibition) at 10uM” value is -72.1%.

In the case of `CCc1nn(CCCC(=O)NCc2ccc(OC(C)C)cc2)c(=O)c2cc3occc3n12`, the “hERG current change (%, negative = inhibition) at 10uM” value was -54.4%.

For `COc1ccc(S(=O)(=O)N2CCCOC2CNC(=O)C(=O)NC2CCCC2)cc1` (centres unmarked), the “hERG current change (%, negative = inhibition) at 10uM” value was 4.51%.

Turning to `COCCNC(=S)Nc1ccc2nc(N3CCOCC3)cc(C)c2c1`, the “hERG current change (%, negative = inhibition) at 10uM” value is -0.507%.

As for `Cc1ccc(NC(=O)Nc2nnc(Cc3ccc(F)cc3)s2)cc1`, the “hERG current change (%, negative = inhibition) at 10uM” value was 14%.

With `CC1CCC(NC(=O)CCS(=O)(=O)c2ccc3c(c2)CC(C)N3C(=O)C2CC2)CC1` (centres unmarked), the “hERG current change (%, negative = inhibition) at 10uM” value is reported as 7.85%.

For the compound `CN1CCN(c2ccc(C(N)=O)cc2N)CC1`, the “hERG current change (%, negative = inhibition) at 10uM” value is on record as 6.81%.

For the compound `CC(C)c1ccc(-c2csc(NC(=O)c3cccs3)c2C(=O)O)cc1`, the “hERG current change (%, negative = inhibition) at 10uM” value was 18.3%.

For the compound `CC(=O)N1CCN(C(=O)c2cccc(S(=O)(=O)NCc3ccccc3)c2)CC1`, the “hERG current change (%, negative = inhibition) at 10uM” value is 5.5%.

Take `CCN(CC)CCNC(=O)c1ccc(NC(=O)c2ccc(Cl)c(S(=O)(=O)N3CCCCCC3)c2)cc1.Cl`: the “hERG current change (%, negative = inhibition) at 10uM” value is recorded as -24%.

With `N#Cc1ccccc1OCc1nnc(-c2ccccc2Br)o1`, the “hERG current change (%, negative = inhibition) at 10uM” value is 14.1%.

Consider `CCOc1cc(C(=O)N(C)CC(=O)Nc2cccc(F)c2)ccc1OCC(=O)N1CCCCC1`, for which the “hERG current change (%, negative = inhibition) at 10uM” value was found to be -14.1%.

Turning to `Cc1ccc(OCc2cc(C(=O)N3CCN(c4ccccc4)CC3)no2)cc1C`, the “hERG current change (%, negative = inhibition) at 10uM” value is on record as -0.317%.

With `COc1ccc2c(c1)-c1c(ssc1=S)C(C)(C)N2S(=O)(=O)c1ccc(C)cc1`, the “hERG current change (%, negative = inhibition) at 10uM” value is listed as 2.55%.

As to `CCCCCCC1CC(/C(C)=N\NC(N)=O)OC1=O` (centres unmarked), the “hERG current change (%, negative = inhibition) at 10uM” value was -53%.

As to `C[C@]12CC[C@@H]3c4ccc(O)cc4C(=O)C[C@H]3[C@@H]1CC[C@@H]2O`, the “hERG current change (%, negative = inhibition) at 10uM” value is on record as -52.7%.

With `C=CCOC(=O)c1cn(CC)c2nc(C)ccc2c1=O`, the “hERG current change (%, negative = inhibition) at 10uM” value is given as -5.77%.

Turning to `CC(=O)Nc1ccc(NS(=O)(=O)c2ccccc2)cc1`, the “hERG current change (%, negative = inhibition) at 10uM” value is given as 17.1%.

For the compound `O=C(CSc1nnc(COc2ccccc2)o1)c1ccccc1`, the “hERG current change (%, negative = inhibition) at 10uM” value was 1.95%.

In the case of `CC[C@]1(c2ccccc2)C(=O)N(C(=O)OC)N1C(=O)OC`, the “hERG current change (%, negative = inhibition) at 10uM” value was 25.2%.

With `CCN(CC)CCn1c2c(c(SCC(=O)Nc3ccc(C)c(F)c3)nc1=O)CCCC2`, the “hERG current change (%, negative = inhibition) at 10uM” value is given as -70.1%.

As to `O=S(=O)(NC1=NCCC1)c1cccc(NS(=O)(=O)c2ccc(OC(F)(F)F)cc2)c1`, the “hERG current change (%, negative = inhibition) at 10uM” value was 1.71%.

With `CCOc1ccc(NC(=S)NCCN2CCN(Cc3ccccc3)CC2)cc1`, the “hERG current change (%, negative = inhibition) at 10uM” value is reported as -62.3%.

Regarding `CCC(=O)NCCc1nc2ccccc2[nH]1`, the “hERG current change (%, negative = inhibition) at 10uM” value is reported as 1.08%.

With `CCc1noc(C)c1C(=O)N1CCCC(C(=O)c2cc(F)ccc2F)C1` (centres unmarked), the “hERG current change (%, negative = inhibition) at 10uM” value is -41.2%.

On to `Cc1ccc(N(CC(=O)NCc2ccccc2)C(=O)CCC(=O)Nc2ccccn2)cc1C`, for which the “hERG current change (%, negative = inhibition) at 10uM” value is given as 16.4%.

With `CCCCN(CC(=O)NC(C)(C)C)C(=O)C(=O)Nc1ccc2c(c1)OCCO2`, the “hERG current change (%, negative = inhibition) at 10uM” value stood at -0.704%.

Turning to `O=C(N/N=C\c1c(O)ccc2ccccc12)c1ccc(Cn2cccn2)o1`, the “hERG current change (%, negative = inhibition) at 10uM” value is recorded as 9.2%.

Take `O=C(Cn1c(=O)c2cccn2c2ccc(F)cc21)NCCCN1CCN(c2ccccc2F)CC1`: the “hERG current change (%, negative = inhibition) at 10uM” value is recorded as -50.5%.

In the case of `Cc1nc([N+](=O)[O-])c(N2CCN(C)CC2)n1Cc1ccccc1`, the “hERG current change (%, negative = inhibition) at 10uM” value is recorded as -10.4%.

As for `CSc1ccc(NC(=O)NCCN2CCc3ccccc3C2)cc1`, the “hERG current change (%, negative = inhibition) at 10uM” value is recorded as -43.6%.

`COC(=O)c1ccccc1NC(=O)C1CCN(S(C)(=O)=O)CC1`: the “hERG current change (%, negative = inhibition) at 10uM” value is on record as 1.04%.

Take `COc1ccccc1CN(CC(=O)NCc1ccc2c(c1)OCO2)C(=O)c1ccc2c(c1)OCCO2`: the “hERG current change (%, negative = inhibition) at 10uM” value is on record as -28.4%.

For the compound `CN(Cc1nccn1C)C(=O)C1CCC(=O)N(CCc2ccc(Cl)cc2)C1` (centres unmarked), the “hERG current change (%, negative = inhibition) at 10uM” value is given as -53.8%.

Take `Cc1ccc(OCC(=O)NCCN2CCCC2)cc1.Cl`: the “hERG current change (%, negative = inhibition) at 10uM” value is 2.48%.

Regarding `NC(=O)c1c(-c2cccs2)csc1N`, the “hERG current change (%, negative = inhibition) at 10uM” value was 3.94%.

With `O=C1CC(C(=O)NC2CCCCC2)C2(CCCCC2)O1` (centres unmarked), the “hERG current change (%, negative = inhibition) at 10uM” value is -1.23%.

For the compound `COc1ccc(NC(=O)c2cc3c(=O)n4ccccc4nc3n2C)cc1OC`, the “hERG current change (%, negative = inhibition) at 10uM” value was found to be 13.7%.

As for `CCOc1ccccc1NC(=O)C(Sc1ccccc1)c1ccccc1` (centres unmarked), the “hERG current change (%, negative = inhibition) at 10uM” value is 9.32%.

Take `CC(NC(=O)/C=C/c1ccco1)c1nc2ccccc2n1Cc1ccccc1F` (centres unmarked): the “hERG current change (%, negative = inhibition) at 10uM” value is 0.704%.

Consider `CC(NC(=O)/C=C/c1ccco1)c1nc2ccccc2n1Cc1c(Cl)cccc1Cl` (centres unmarked), for which the “hERG current change (%, negative = inhibition) at 10uM” value is recorded as -11%.

With `CCOc1ccc(NC(=O)CSc2nnc(-c3ccccc3)n2N)cc1`, the “hERG current change (%, negative = inhibition) at 10uM” value is reported as 6.02%.

With `CCOC(=O)Cc1csc(NC(=O)CSc2nnc(-c3cccnc3)n2Cc2ccco2)n1`, the “hERG current change (%, negative = inhibition) at 10uM” value is on record as -30.5%.

Take `N/C(=N\OC(=O)c1cc(Br)ccc1Cl)c1ccccn1`: the “hERG current change (%, negative = inhibition) at 10uM” value was 13.1%.

Turning to `NC(=O)CSc1oc(-c2cccs2)nc1S(=O)(=O)c1ccccc1`, the “hERG current change (%, negative = inhibition) at 10uM” value amounted to -15.5%.

As to `O=C(NCCNC1CCN(Cc2ccccc2)CC1)c1cccs1`, the “hERG current change (%, negative = inhibition) at 10uM” value was -15.2%.

For `COc1ccc(CC(C)CC(=O)NCCc2ccc(OC)c(OC)c2)cc1` (centres unmarked), the “hERG current change (%, negative = inhibition) at 10uM” value was 18.9%.

For the compound `COc1cc2c(-c3ccc(O)cc3)nc3c(c(C)nn3-c3ccccc3)c2cc1OC`, the “hERG current change (%, negative = inhibition) at 10uM” value was found to be 11.5%.
